{"source": "PubChem BioAssay (NCI)", "note": "“And” between values parts separate entries of the source, which are not always exact repeats. Equal entries are not always repeated. The panel holds about 83,000 compounds, 20% with a hit somewhere; the sample as a whole holds those more often.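 96-well plates, one dose, 48 hours. Percent growth reported; active if below 10.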 The source made the active and inactive calls.", "data": [{"test_system": "TK-10 renal", "experiment": "NCI-60 one-dose screen, 48 h (100 = growth as untreated, 0 = no growth, -100 = all killed)", "settings": "10 µM", "description": "(§1) Growth inhibition of the TK-10 human tumor cell line is measured as a screen for anti-cancer activity. Cells are grown in 96 well plates and exposed to the test compound for 48 hours. Compounds are tested at a single concentration, which is 10^-5 M for most compounds. The reported endpoint is percent growth (GI% or GIPRCNT), where numbers from 0 - 100% represent growth inhibition, and numbers from -100% - 0 represent cell death. For example, a value of 40 represents 60% growth inhibition. A value of 0 means no net growth occurred over the course of the experiment. A value of -40 indicates 40% of cells at the beginning of the experiment died by the end of the experiment. A value of -100 means all cells are dead at the end of the experiment.\n(§2) NCI-60 Human Tumor Cell Lines Screen was performed using the standard one-dose NCI protocol, which is described in more detail at https://dtp.cancer.gov/discovery_development/nci-60/default.htm.\n(§3) Compounds with GIPRCNT values below 10 were considered active. Activity score was based on GIPRCNT using the following formula: […]\n(§4) Score is 0 for GIPRCNT values of 100 or above, 50 for GIPRCNT values of 0, and 100 for GIPRCNT values of -100.", "values": [{"molecule": "Nc1nc(=S)c2[nH]cnc2[nH]1", "growth": "10.3% (inactive) and 31.3% (inactive)"}, {"molecule": "COc1cc2oc3cc(=O)cc4oc(-c5ccccc5)cc(c2c2c1CCC(c1ccccc1)O2)c43", "note": "(stereo not given)", "growth": "120% (inactive)"}]}, {"test_system": "TK-10 renal", "experiment": "NCI-60 one-dose screen, 48 h (100 = growth as untreated, 0 = no growth, -100 = all killed)", "settings": "10 µM unless noted", "description": "as §1, §2, §3, §4", "values": [{"molecule": "COC(=O)c1ccccc1Cl", "growth": "97.1% (inactive)"}, {"molecule": "Cc1ccc(C(=O)c2ccc(C)cc2)cc1", "growth": "101% (inactive) and 96.5% (inactive)"}, {"molecule": "Nc1nc(-c2ccccn2)cc(-c2cc(-c3ccccn3)nc(N)n2)n1", "growth": "107% (inactive)"}, {"molecule": "CCNCc1ccccc1", "growth": "100% (inactive)"}, {"molecule": "O=C1C=CC[C@H](/C=C/c2ccccc2)O1", "growth": "41.7% (inactive) and 22.3% (inactive)"}, {"molecule": "Oc1cccnc1CN1CCOCC1", "growth": "110% (inactive) and 109% (inactive)"}, {"molecule": "OCCS", "growth": "84.7% (inactive)"}, {"molecule": "CC(C)(C)OC(=O)CC1(O)CCCCC1", "growth": "99.6% (inactive)"}, {"molecule": "O=c1[nH]c(=O)n(C2OC(CO)C(O)C2O)cc1I", "note": "(stereo not given)", "growth": "102% (inactive) and 125% (inactive)"}, {"molecule": "O=S(=O)(O)c1ccc2cc(O)ccc2c1", "growth": "99.7% (inactive)"}, {"molecule": "CNc1ccc(Cl)cc1S(=O)(=O)c1ccccc1[N+](=O)[O-]", "growth": "99.7% (inactive) and 95% (inactive)"}, {"molecule": "CN(C)C(=N)N=C(N)N", "growth": "119% (inactive) and 149% (inactive)"}, {"molecule": "CCOC(C)=N", "growth": "107% (inactive)"}, {"molecule": "CC(C)=NOC(C)C(=O)O", "note": "(stereo not given)", "growth": "104% (inactive)"}, {"molecule": "O=c1[nH]nnc2cc(Cl)ccc12", "growth": "99.3% (inactive) and 105% (inactive)"}, {"molecule": "CC(=O)Oc1ccc(C(c2ccc(OC(C)=O)cc2)c2ccccn2)cc1", "growth": "77.1% (inactive) and 86.1% (inactive)"}, {"molecule": "Cc1c(Cl)cc(Cl)c(N)c1Cl", "growth": "109% (inactive)"}, {"molecule": "CC(=O)Nc1cscc1NC(C)=O", "growth": "97.8% (inactive)"}, {"molecule": "C/C(CC(C)C)=N/NC(N)=S", "growth": "105% (inactive)"}, {"molecule": "COc1cc([C@@H]2c3cc4c(cc3[C@H](O)[C@H]3COC(=O)[C@@H]23)OCO4)cc(OC)c1OC", "growth": "21.1% (inactive) and 69.2% (inactive)"}, {"molecule": "O=C1CCC(=O)N1CC1CC2CCC1C2", "note": "(stereo not given)", "growth": "94.4% (inactive) and 83.7% (inactive)"}, {"molecule": "Oc1ccc(O)c(-c2ccccc2)c1", "growth": "96.8% (inactive)"}, {"molecule": "COC1C(OC(N)=O)C(O)C(Oc2ccc3c(O)c(NC(=O)c4ccc(O)c(CC=C(C)C)c4)c(=O)oc3c2C)OC1(C)C", "note": "(stereo not given)", "growth": "115% (inactive) and 108% (inactive)"}, {"molecule": "CCC(C)NC(=O)c1ccccc1C", "note": "(stereo not given)", "growth": "99.3% (inactive)"}, {"molecule": "Nc1c(S(=O)(=O)O)cc(Br)c2c1C(=O)c1ccccc1C2=O", "growth": "102% (inactive) and 110% (inactive)"}, {"molecule": "OC(CC(c1ccccc1)c1cccc2ccccc12)(c1ccccc1)c1ccccc1", "note": "(stereo not given)", "growth": "75.9% (inactive) and 82.7% (inactive)"}, {"molecule": "O=C(O)c1cccc(Br)c1", "growth": "108% (inactive) and 93.6% (inactive)"}, {"molecule": "CCCC(=O)Oc1ccc2ccccc2c1", "growth": "103% (inactive)"}, {"molecule": "Clc1ccc2c(c1)N(C1CCCN(Cc3ccccc3)C1)c1ccccc1S2", "note": "(stereo not given)", "growth": "98.6% (inactive)"}, {"molecule": "O=C(O)c1cc(=O)[nH]c(=O)[nH]1", "growth": "106% (inactive) and 135% (inactive)"}, {"molecule": "COc1cc(C2c3cc4c(cc3C(OC(=O)C[n+]3ccccc3)C3COC(=O)C23)OCO4)cc(OC)c1OC", "note": "(stereo not given)", "growth": "63.4% (inactive)"}, {"molecule": "COC(=O)c1nc(N)nc(C(=O)OC)c1C(=O)c1ccc(F)cc1", "growth": "109% (inactive)"}, {"molecule": "COc1ccc2nccc(Cl)c2c1", "growth": "103% (inactive)"}, {"molecule": "O=C(/C=C/C=C/c1ccc2c(c1)OCO2)N1CCCCC1", "growth": "157% (inactive) and 175% (inactive)"}, {"molecule": "CCOC(=N)c1ccc(C(=N)OCC)cc1", "growth": "96.6% (inactive)"}, {"molecule": "COC(=O)c1cc(C(=O)OC)cc([N+](=O)[O-])c1", "growth": "110% (inactive)"}]}, {"test_system": "TK-10 renal", "experiment": "NCI-60 one-dose screen, 48 h (100 = growth as untreated, 0 = no growth, -100 = all killed)", "settings": "100 µM", "description": "as §1, §2, §3, §4", "values": [{"molecule": "COc1cc2oc3cc(=O)cc4oc(-c5ccccc5)cc(c2c2c1CCC(c1ccccc1)O2)c43", "note": "(stereo not given)", "growth": "59.8% (inactive) and 8.17% (active)"}]}, {"test_system": "TK-10 renal", "experiment": "NCI-60 one-dose screen, 48 h (100 = growth as untreated, 0 = no growth, -100 = all killed)", "settings": "250 µM", "description": "as §1, §2, §3, §4", "values": [{"molecule": "Nc1nc(=S)c2[nH]cnc2[nH]1", "growth": "-17% (active) and -85.4% (active)"}]}]}
